Measured values from ChEMBL document CHEMBL1961873, “Compounds: GSK PKIS; Assays: Nanosyn kinase panel” (2012).

Experiments:
[1] = target: Serine/threonine-protein kinase pim-2 (Homo sapiens) (UniProt Q9P1W9); conditions: at 1 µM;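 also: each value is a mean of the inhibition measurements against the kinase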
[2] = target: Serine/threonine-protein kinase pim-3 (Homo sapiens) (UniProt Q86V86); conditions: at 0.1 µM
[3] = target: Serine/threonine-protein kinase pim-3 (Homo sapiens) (UniProt Q86V86); conditions: at 1 µM
[4] = target: T1, MAP kinase-activated protein kinase 5 (Homo sapiens) (UniProt Q8IW41); conditions: at 0.1 µM
T1 sequence (whole entry): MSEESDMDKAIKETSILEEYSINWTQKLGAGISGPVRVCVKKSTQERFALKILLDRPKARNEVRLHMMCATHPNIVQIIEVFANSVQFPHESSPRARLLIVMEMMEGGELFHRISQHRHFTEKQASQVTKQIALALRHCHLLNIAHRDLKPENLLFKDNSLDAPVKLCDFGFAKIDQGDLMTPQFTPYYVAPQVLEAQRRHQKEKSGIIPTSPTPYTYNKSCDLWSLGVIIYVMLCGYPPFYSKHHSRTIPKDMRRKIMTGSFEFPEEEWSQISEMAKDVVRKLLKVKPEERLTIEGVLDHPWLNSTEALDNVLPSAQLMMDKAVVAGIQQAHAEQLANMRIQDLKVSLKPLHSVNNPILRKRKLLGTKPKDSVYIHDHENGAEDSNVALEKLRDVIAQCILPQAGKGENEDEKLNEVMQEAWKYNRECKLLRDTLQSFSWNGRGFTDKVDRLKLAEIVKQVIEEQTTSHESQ

[5] = target: T1, MAP kinase-activated protein kinase 5 (Homo sapiens); conditions: at 1 µM
[6] = target: Serine/threonine-protein kinase SIK1 (Homo sapiens) (UniProt P57059); conditions: at 0.1 µM
[7] = target: Serine/threonine-protein kinase SIK1 (Homo sapiens) (UniProt P57059); conditions: at 1 µM
[8] = target: Serine/threonine-protein kinase SIK2 (Homo sapiens) (UniProt Q9H0K1); conditions: at 0.1 µM
[9] = target: Serine/threonine-protein kinase SIK2 (Homo sapiens) (UniProt Q9H0K1); conditions: at 1 µM
[10] = target: T2, Serine/threonine-protein kinase TBK1 (Homo sapiens) (UniProt Q9UHD2); conditions: at 0.1 µM
T2 sequence (whole entry): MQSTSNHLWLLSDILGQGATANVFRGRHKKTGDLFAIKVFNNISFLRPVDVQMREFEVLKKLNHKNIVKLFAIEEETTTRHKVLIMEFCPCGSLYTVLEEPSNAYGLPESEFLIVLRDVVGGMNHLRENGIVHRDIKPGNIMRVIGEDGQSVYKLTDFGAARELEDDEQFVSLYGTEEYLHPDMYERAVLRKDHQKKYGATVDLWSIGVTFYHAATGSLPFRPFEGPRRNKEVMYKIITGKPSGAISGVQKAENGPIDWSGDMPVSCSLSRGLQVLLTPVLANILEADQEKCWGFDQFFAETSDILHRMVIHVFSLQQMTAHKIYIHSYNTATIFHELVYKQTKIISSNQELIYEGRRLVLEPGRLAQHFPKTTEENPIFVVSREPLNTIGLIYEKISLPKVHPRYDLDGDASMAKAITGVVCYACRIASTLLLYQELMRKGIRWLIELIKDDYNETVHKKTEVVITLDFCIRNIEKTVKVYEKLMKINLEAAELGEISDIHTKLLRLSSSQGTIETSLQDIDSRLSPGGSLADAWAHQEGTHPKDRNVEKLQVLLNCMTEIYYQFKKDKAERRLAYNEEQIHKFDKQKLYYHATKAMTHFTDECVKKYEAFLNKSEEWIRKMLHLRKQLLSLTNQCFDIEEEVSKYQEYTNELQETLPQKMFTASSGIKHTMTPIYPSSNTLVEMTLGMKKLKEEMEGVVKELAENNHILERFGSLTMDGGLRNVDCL

[11] = target: T2, Serine/threonine-protein kinase TBK1 (Homo sapiens); conditions: at 1 µM
[12] = target: T3, Testis-specific serine/threonine-protein kinase 1 (Homo sapiens) (UniProt Q9BXA7); conditions: at 0.1 µM
T3 sequence (whole entry): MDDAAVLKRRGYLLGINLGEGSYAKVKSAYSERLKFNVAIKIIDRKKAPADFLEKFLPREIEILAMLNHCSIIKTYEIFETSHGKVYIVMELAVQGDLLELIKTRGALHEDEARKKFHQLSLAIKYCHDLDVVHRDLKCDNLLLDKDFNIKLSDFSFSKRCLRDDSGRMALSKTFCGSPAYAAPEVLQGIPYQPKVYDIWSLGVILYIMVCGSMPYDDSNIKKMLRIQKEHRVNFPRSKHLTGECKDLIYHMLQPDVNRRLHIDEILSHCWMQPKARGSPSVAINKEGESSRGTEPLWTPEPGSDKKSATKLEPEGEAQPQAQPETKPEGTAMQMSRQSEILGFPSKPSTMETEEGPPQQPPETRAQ

[13] = target: T3, Testis-specific serine/threonine-protein kinase 1 (Homo sapiens); conditions: at 1 µM
[14] = target: T4, Testis-specific serine/threonine-protein kinase 2 (Homo sapiens) (UniProt Q96PF2); conditions: at 0.1 µM
T4 sequence (whole entry): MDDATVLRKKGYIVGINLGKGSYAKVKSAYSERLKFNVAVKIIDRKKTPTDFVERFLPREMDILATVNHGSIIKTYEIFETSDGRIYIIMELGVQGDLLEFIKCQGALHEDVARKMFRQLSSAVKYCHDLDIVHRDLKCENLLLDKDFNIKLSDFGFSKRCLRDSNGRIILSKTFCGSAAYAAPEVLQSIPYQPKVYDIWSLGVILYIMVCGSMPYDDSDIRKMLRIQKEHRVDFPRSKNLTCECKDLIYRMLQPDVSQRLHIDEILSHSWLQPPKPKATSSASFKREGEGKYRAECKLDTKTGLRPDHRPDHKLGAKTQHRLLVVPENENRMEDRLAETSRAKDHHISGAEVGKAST

[15] = target: T4, Testis-specific serine/threonine-protein kinase 2 (Homo sapiens); conditions: at 1 µM
[16] = target: Casein kinase I isoform alpha (Homo sapiens) (UniProt P48729); conditions: at 0.1 µM
[17] = target: Casein kinase I isoform alpha (Homo sapiens) (UniProt P48729); conditions: at 1 µM
[18] = target: Casein kinase I isoform gamma-1 (Homo sapiens) (UniProt Q9HCP0); conditions: at 0.1 µM
[19] = target: Casein kinase I isoform gamma-1 (Homo sapiens) (UniProt Q9HCP0); conditions: at 1 µM
[20] = target: Casein kinase I isoform gamma-2 (Homo sapiens) (UniProt P78368); conditions: at 0.1 µM;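 also: values are mean inhibition figures reported as part of the GSK PKIS dataset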
Casein kinase I isoform gamma-2 (Homo sapiens), sequence (P78368 whole entry, looked up, canonical isoform): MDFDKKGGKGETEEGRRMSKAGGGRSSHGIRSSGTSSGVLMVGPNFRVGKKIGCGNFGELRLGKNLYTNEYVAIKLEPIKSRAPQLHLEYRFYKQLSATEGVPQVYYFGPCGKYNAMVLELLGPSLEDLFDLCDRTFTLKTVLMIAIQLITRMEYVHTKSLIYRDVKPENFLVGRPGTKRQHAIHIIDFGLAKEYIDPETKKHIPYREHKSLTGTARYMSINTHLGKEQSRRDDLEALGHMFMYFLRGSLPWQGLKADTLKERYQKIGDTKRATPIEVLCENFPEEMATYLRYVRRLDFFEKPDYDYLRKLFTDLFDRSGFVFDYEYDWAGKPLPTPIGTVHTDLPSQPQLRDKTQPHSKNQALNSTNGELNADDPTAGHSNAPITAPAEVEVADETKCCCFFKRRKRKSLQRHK

Casein kinase I isoform gamma-1 (Homo sapiens), sequence (Q9HCP0 whole entry, looked up, canonical isoform): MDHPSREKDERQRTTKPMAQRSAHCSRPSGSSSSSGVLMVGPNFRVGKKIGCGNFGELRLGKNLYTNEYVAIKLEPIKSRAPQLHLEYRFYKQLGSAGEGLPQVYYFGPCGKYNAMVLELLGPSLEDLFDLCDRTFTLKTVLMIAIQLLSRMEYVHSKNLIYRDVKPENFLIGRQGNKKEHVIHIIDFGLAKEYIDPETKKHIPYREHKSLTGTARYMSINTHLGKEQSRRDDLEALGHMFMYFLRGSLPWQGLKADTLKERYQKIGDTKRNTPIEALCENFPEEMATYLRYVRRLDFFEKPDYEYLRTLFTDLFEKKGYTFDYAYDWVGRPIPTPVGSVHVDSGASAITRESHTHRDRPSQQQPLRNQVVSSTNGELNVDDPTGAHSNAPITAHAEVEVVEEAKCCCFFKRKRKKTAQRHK
Serine/threonine-protein kinase pim-2 (Homo sapiens), sequence (Q9P1W9 whole entry, looked up): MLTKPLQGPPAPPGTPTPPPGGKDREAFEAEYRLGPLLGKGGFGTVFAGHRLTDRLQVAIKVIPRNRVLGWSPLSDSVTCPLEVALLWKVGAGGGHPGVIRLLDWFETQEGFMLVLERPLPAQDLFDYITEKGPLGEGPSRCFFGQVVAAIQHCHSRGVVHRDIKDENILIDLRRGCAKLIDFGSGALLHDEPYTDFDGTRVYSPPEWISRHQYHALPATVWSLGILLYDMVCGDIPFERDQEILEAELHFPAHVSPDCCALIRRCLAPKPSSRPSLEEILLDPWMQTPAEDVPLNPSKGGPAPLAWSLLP
Serine/threonine-protein kinase SIK2 (Homo sapiens), sequence (Q9H0K1 whole entry, looked up): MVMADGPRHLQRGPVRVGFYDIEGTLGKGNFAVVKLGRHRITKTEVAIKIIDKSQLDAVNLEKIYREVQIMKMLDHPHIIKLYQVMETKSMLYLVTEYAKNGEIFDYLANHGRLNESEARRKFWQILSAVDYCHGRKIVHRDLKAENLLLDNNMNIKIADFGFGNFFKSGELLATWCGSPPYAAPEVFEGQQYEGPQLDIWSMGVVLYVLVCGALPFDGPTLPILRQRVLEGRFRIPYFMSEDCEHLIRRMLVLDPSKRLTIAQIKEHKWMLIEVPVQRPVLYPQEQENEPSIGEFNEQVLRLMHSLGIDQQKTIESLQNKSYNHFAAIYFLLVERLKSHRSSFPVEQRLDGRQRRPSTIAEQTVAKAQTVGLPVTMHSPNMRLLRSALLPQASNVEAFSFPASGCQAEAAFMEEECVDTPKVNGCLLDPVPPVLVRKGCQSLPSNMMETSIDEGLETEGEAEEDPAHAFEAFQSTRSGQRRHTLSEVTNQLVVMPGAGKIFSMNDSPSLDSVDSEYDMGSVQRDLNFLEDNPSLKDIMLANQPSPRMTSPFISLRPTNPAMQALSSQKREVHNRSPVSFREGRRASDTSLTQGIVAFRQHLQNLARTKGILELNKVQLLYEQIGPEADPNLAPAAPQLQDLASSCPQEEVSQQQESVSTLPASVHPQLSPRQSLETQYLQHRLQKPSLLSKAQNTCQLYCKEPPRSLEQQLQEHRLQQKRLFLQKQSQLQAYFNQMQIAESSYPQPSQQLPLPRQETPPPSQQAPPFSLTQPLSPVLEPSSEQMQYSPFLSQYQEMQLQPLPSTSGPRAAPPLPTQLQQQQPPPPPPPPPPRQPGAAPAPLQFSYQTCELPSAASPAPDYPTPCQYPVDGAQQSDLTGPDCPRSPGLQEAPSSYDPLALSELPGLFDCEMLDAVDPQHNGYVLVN
Casein kinase I isoform alpha (Homo sapiens), sequence (P48729 2-337 limits assumed): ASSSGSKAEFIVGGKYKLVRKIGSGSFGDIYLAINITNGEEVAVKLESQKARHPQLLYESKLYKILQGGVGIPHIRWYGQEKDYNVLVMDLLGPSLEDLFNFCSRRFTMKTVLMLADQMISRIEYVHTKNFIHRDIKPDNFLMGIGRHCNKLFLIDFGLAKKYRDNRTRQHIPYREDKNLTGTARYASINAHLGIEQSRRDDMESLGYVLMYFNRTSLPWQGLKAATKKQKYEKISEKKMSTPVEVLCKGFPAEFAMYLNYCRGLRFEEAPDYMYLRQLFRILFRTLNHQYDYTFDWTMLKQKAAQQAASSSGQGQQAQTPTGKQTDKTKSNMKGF
Serine/threonine-protein kinase SIK1 (Homo sapiens), sequence (P57059 whole entry): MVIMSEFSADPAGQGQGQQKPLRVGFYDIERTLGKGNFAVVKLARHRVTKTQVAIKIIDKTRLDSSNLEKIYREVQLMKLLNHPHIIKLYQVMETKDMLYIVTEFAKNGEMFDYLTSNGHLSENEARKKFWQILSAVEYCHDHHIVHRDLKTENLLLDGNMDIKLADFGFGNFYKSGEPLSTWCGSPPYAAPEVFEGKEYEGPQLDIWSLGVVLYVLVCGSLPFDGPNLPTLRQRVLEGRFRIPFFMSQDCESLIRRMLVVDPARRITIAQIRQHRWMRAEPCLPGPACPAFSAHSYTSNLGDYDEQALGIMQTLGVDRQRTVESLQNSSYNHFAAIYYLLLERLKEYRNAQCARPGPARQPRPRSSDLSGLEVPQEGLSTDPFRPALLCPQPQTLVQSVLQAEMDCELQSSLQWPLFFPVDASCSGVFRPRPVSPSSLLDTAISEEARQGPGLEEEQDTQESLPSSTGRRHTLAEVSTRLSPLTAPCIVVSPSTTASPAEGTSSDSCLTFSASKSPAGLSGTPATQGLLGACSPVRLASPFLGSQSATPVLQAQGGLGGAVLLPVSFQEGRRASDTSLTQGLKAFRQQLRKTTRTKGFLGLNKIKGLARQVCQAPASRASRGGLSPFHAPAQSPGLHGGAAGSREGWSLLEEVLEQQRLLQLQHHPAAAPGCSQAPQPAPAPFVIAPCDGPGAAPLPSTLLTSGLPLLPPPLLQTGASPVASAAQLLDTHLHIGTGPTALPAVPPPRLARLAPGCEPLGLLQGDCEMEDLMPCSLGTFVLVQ

| Structure (SMILES) | inhibition [1] | inhibition [2] | inhibition [3] | inhibition [4] | inhibition [5] | inhibition [6] | inhibition [7] | inhibition [8] | inhibition [9] | inhibition [10] | inhibition [11] | inhibition [12] | inhibition [13] | inhibition [14] | inhibition [15] | inhibition [16] | inhibition [17] | inhibition [18] | inhibition [19] | inhibition [20] |
| --- | --- | --- | --- | --- | --- | --- | --- | --- | --- | --- | --- | --- | --- | --- | --- | --- | --- | --- | --- | --- |
| O=C(Nc1n[nH]c2cc(-c3ccccc3)ccc12)C1CC1 | 0.64% | -2.16% | -2.34% | 1.27% | 0.86% | 5.14% | 9.28% | 5.24% | 12.8% | 1.84% | 8.06% | 2.16% | 2.02% | 1.41% | 0.6% | 3.51% | 5.68% | 5.13% | 5.75% | 4.46% |
| COc1cc(Nc2ncc3c(C)nc(-c4cccc(Oc5ccccc5)c4)n3n2)cc(OC)c1OC | 1.14% | 0.34% | -0.16% | -0.04% | -1.56% | 3.67% | 10.1% | 1.91% | 0.43% | 4.47% | 28.8% | 3.11% | 5.53% | 1.01% | -1.11% | 6.15% | 3.63% | 1.67% | 3.71% | 0.59% |
| COc1ccc2ncn(-c3cc(O[C@H](C)c4ccccc4Cl)c(C(N)=O)s3)c2c1 | -2.83% | 0.05% | 4.48% | 1.58% | 1.26% | 4.44% | 11.2% | 2.04% | 0.17% | 2.41% | 3.86% | 2.29% | 2.54% | 0.96% | 1.28% | 2.14% | 2.16% | 0.39% | -0.54% | -0.05% |
| Fc1ccc(-c2ncn(C3CCNCC3)c2-c2ccnc(Oc3ccc(Oc4ccccc4)cc3)n2)cc1 | -0.39% | -1.06% | 0.02% | 1.12% | 1.72% | 7.97% | 12.8% | 6.45% | 10.1% | 2.66% | 2.57% | 4.18% | 4.2% | 0.94% | 2.4% | 10.7% | 49.6% | 6.35% | 20.6% | 5.54% |
| COc1cc(Nc2ncc3c(C)nc(-c4cccc(C(F)(F)F)c4)n3n2)cc(OC)c1OC | 3.02% | 3.42% | 6.73% | 1.19% | 2.92% | 3.9% | 15.9% | 10.9% | 13.5% | 1.64% | 25.5% | 4.46% | 9.14% | 4.53% | 3.7% | 7.78% | 6.02% | 2.94% | 4.47% | 2.07% |
| COc1cc(C)c(N(C)C(=O)CN(C)C)cc1Nc1nc(Nc2cccc(F)c2C(N)=O)c2cc[nH]c2n1 | -2.78% | -0.52% | 0.76% | 0.02% | -1.14% | 3.07% | 5.4% | 4.5% | 2.04% | 1.26% | 3.23% | 3.79% | 16.4% | 1.25% | 4.87% | -0.71% | 6% | -0.75% | 11.3% | -2.38% |
| COc1ccc(-c2ccc3c(NC(=O)C4CC4)n[nH]c3n2)cc1 | 0.38% | 0.42% | 0.61% | 1.05% | 2.54% | -0.67% | 4.73% | 2.86% | 6.15% | 2.33% | 0.62% | 2.89% | 4.85% | 0.65% | 4.63% | 6.34% | 0.42% | 1.84% | 2.17% | 1.99% |
| CN(C)CCOc1ccc(-c2cc(-c3ccc4c(c3)CCC4=NO)c(-c3ccncc3)o2)cc1 | 0.08% | 1.08% | 0.13% | -0.29% | -0.04% | 0.11% | 6.09% | -4.64% | -1.24% | -2.4% | -0.95% | -0.74% | 0.17% | 0.18% | 1.16% | -1.99% | -1.5% | -1.03% | -0.13% | -0.84% |
| NS(=O)(=O)c1ccc(Nc2cc(-c3ccc(O)c(F)c3)n[nH]2)cc1 | 0.39% | -0.55% | 1.15% | -1.43% | -1.22% | -8.2% | -0.79% | -6.2% | 8.46% | -1% | 7.59% | -1.37% | -0.04% | -3.53% | -0.52% | -2.61% | 4.49% | -2% | 0.81% | -1.44% |
| O=C(NCC1CC1)c1ccc(-c2cccc(C(=O)NC3CC3)c2)cc1 | 0.96% | -0.84% | -3.1% | 0.6% | -0.88% | 0.25% | 4.41% | -1.64% | -0.16% | 2.28% | 0.69% | 2.17% | -0.94% | 0.33% | -1.83% | 2.21% | 3.38% | 2.43% | 3.84% | 1.59% |
| COc1ccc2cc(-c3c(-c4ccncc4)nc(-c4ccc([S+](C)[O-])cc4C)n3C)ccc2c1 (stereo not given) | 0.03% | 0.41% | 0.9% | -0.74% | -0.31% | -2.25% | 3.56% | -6.12% | -0.83% | 0.16% | 1.97% | 0.4% | -0.58% | 0.06% | -0.06% | 0.77% | 0.53% | -0.99% | -0.39% | -0.73% |
